The values that follow come from PubChem BioAssay AID488851 (National Center for Advancing Translational Sciences (NCATS), 2010).

Results filed as inconclusive are left out. Activity calls are given as the source filed them. The call rests on the fitted dose curve; in most records, active means well fitted activation curve with a large enough effect; inconclusive means small, poorly fitted or top-dose-only effect; inactive means flat fitted curve, though single readings scatter.

Chain of Lysosomal acid glucosylceramidase (Homo sapiens) (P04062 whole entry, looked up): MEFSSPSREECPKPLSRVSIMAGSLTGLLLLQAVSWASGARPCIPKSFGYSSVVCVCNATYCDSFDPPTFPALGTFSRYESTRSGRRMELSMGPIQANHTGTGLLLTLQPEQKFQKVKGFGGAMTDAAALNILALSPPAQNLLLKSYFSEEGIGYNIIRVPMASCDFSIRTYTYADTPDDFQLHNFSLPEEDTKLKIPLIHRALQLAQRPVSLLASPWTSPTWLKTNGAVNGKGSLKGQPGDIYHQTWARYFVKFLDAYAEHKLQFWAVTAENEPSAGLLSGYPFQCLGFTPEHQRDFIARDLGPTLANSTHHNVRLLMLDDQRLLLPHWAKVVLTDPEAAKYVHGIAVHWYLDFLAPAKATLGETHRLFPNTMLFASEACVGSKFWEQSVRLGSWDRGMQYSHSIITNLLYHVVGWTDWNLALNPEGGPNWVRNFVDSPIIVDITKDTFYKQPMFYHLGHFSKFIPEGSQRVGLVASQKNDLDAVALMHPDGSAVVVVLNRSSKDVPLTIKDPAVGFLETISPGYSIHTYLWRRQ

The assay deals with Lysosomal acid glucosylceramidase (Homo sapiens) (UniProt P04062). As to the kind of experiment: qHTS Assay for Inhibitors and Activators of N370S glucocerebrosidase as a Potential Chaperone Treatment of Gaucher Disease: Purified Non-mutant Confirmation for Probe SAR. To be noted: purified GC, 4MU-beta-glucoside fluorescence, 40 min; series mostly up to 57.5 µM. An excerpt:
NIH Chemical Genomics Center [NCGC] NIH Molecular Libraries Probe Production Centers Network [MLPCN] MLPCN Grant: MH086442-01 Assay Submitter (PI): Wei Zheng Glucocerebrosidase (GC) catalyzes the hydrolysis of beta-glucocerebroside to glucose and ceramide in lysosomes. Mutations in the glucocerebrosidase gene result in Gaucher disease, an autosomal recessive lysosomal storage disorder. Many of the mutations encountered in patients with Gaucher disease are missense alterations that may cause misfolding, decreased stability and/or mistrafficking of this lysosomal protein. […] These inhibitors include iminosugar analogs and three non-iminosugar inhibitors identified from a previous HTS of 62,000 compounds with the wild type recombinant enzyme. However, the enhancement of enzyme activity by the chaperone action of an enzyme inhibitor must be balanced against the direct inhibition of the enzyme. An enzyme activator could also function as a chaperone by binding to the enzyme and helping to correct its misfolding and mistrafficking. While activators for GC have not yet been identified, they may have better therapeutic potential than inhibitors. Therefore the discovery and development of chemical activators may provide a new strategy for the chaperone therapy. We have optimized a new assay using N370S mutant GC derived from the spleen of a Gaucher patient. […] In addition, the MLPCN compound library has expanded, which increases the chance of finding new and better probes. This assay characterizes compound activity using purified wildtype enzyme instead of mutant enzyme from tissue homogenate. Compound activity differences may be due to the absence of endogenous cofactors found in tissue homogenate as well as inherent differences in enzyme stability and catalytic activity between the N370S and wildtype forms of the protein.
NCGC Assay Protocol Summary: This is a fluorogenic enzyme assay with 4-methylumbelliferyl-beta-D-glucopyranoside as the substrate and purified wildtype glucocerebrosidase as the enzyme preparation. Upon the hydrolysis of this fluorogenic substrate, the resulting product, […] which can be detected by a standard fluorescence plate reader. Data were normalized to the controls for basal activity (without enzyme) and 100% activity (with enzyme). The AC50 values were determined from concentration-response data modeled with the standard Hill equation. Assay buffer: 50 mM citric acid (titrated with potassium phosphate to pH 5.0), 100 mM potassium chloride, 10 mM sodium chloride, 1 mM magnesium chloride, 0.01% Tween-20. 1536-well assay protocol: (1) Add 2 ul/well of glucocerebrosidase enzyme solution (5 nM final) (2) Add 23 nL compounds in DMSO solution. The final titration was 0.5 nM to 58 uM. (3) Add 2 ul of substrate (1 mM final) (4) Incubate at 37C for 40 min. (5) Add 2 ul stop solution (1M NaOH and 1M Glycine mixture, pH 10) (6) Detect the assay plate in a ViewLux plate reader (PerkinElmer) with Ex=365 nm and Em=440nm. Keywords: Glucocerebrosidase, beta-glucosidase, Gaucher Disease, pharmacological chaperone, chaperone therapy, high throughput screening, glucocerebrosidase inhibitor, MLSMR, MLSCN, NIH Roadmap, qHTS and NCGC
(Quantitative high-throughput screening tests each substance at several concentrations.)
As to `Cc1cc(C)n2ncc(C(=O)Nc3ccc4c(c3)OCCO4)c2n1`, the Potency is 16.3 µM (active).
`Cc1cc(C)n2ncc(C(=O)Nc3ccccc3C)c2n1`: the Potency is 13 µM (active).
Turning to `Cc1cc(C)n2ncc(C(=O)Nc3ccc4c(c3)OCO4)c2n1`, the Potency is 10.3 µM (active).
For the compound `Cc1cc(C)n2ncc(C(=O)Nc3ccc(C)c(C)c3)c2n1`, the Potency is 5.8 µM (active).
Turning to `CNC(=O)c1cnn2c(C)cc(C)nc12`, the Potency entry is “inactive”.
Take `CCc1ccc(NC(=O)c2cnn3c(C)cc(C)nc23)cc1`: the Potency was 11.6 µM (active).
For `C#Cc1ccc(NC(=O)c2cnn3c(C)cc(C)nc23)cc1`, the Potency was 5.17 µM (active).
`Cc1cc(C)n2ncc(C(=O)Nc3ccccc3)c2n1`: the Potency is 7.3 µM (active).
On to `COc1ccc(NC(=O)c2cnn3c(C)cc(C)nc23)cc1OC`, for which the Potency entry was “inactive”.
In the case of `COc1ccc(NC(=O)c2cnn3c(C)cc(C)nc23)cc1Cl`, the Potency is 20.6 µM (active).
For the compound `Cc1ccc(NC(=O)c2cnn3c(C)cc(C)nc23)c(C)c1`, the Potency was 20.6 µM (active).
For `Cc1cc(C)n2ncc(C(=O)Nc3ccc(S(C)(=O)=O)cc3)c2n1`, the Potency entry was “inactive”.
As for `Cc1cc(C)n2ncc(C(=O)Nc3cccc(C#N)c3)c2n1`, the Potency result is “inactive”.
The value for `Cc1cc(C)n2ncc(C(=O)Nc3ccncc3)c2n1` was “inactive”.
Consider `Cc1cc(C)n2ncc(C(=O)N3CCCC3)c2n1`, for which the Potency result was “inactive”.
As for `Cc1cc(C)n2ncc(C(=O)NC3CCC(C(C)(C)C)CC3)c2n1` (stereo unspecified), the Potency is 13 µM (active).
The value for `COc1ccc(NC(=O)c2cnn3c(C)cc(C)nc23)cc1` was 16.3 µM (active).
Regarding `CC(=O)c1cccc(NC(=O)c2cnn3c(C)cc(C)nc23)c1`, the Potency was 32.6 µM (active).
On to `Cc1cc(C)n2ncc(C(=O)NC(C)C)c2n1`, for which the Potency was 41.1 µM (active).
The result for `Cc1cc(C)n2ncc(C(=O)NCc3ccccc3)c2n1` reads 32.6 µM (active); that for `CC(=O)c1ccc(NC(=O)c2cnn3c(C)cc(C)nc23)cc1`, “inactive”.
For the compound `O=C(Nc1ccccc1Sc1ccccc1)c1cnn2c1NC(=C1CC1)C=C2C(F)F`, the Potency is 32.6 µM (active).
Turning to `Cc1cc(C)n2ncc(C(=O)Nc3ccc4c(c3)CCC4)c2n1`, the Potency is 10.3 µM (active).
Consider `Cc1cccc(NC(=O)c2cnn3c(C)cc(C)nc23)c1`, for which the Potency is 16.3 µM (active).
The value for `Cc1cc(C)n2ncc(C(=O)NC3CCCCC3)c2n1` was 11.6 µM (active).
Take `COc1ccc(NC(=O)c2cnn3c(C)cc(C)nc23)cc1F`: the Potency was 13 µM (active).
For `Cc1cc(C)n2ncc(C(=O)Nc3ccc(C(F)(F)F)cc3)c2n1`, the Potency is 6.51 µM (active).
For the compound `Cc1cc(C)n2ncc(C(=O)NCc3ccco3)c2n1`, the Potency is 23.1 µM (active).
The value for `CC(=O)Nc1ccccc1NC(=O)c1cnn2c(C)cc(C)nc12` was “inactive”.
With `Cc1cc(C)n2ncc(C(=O)Nc3ccc(Br)cc3)c2n1`, the Potency was 16.3 µM (active).
The value for `Cc1ccc(NC(=O)c2cnn3c(C)cc(C)nc23)cc1` was 9.19 µM (active).
